Rows were chosen to be rich in hits. Some 10% of all compounds tested hit in one or more screens of this group.
hNpr1 antagonist: human Npr1 receptor antagonism | Potency, µM (doses to about 46.3 µM), inactives show at the highest dose activity change, negative = inhibition, usual class: inhibitors | AID 1347048 | P16066 | 76,000 compounds, 1.6% hits | HEK293 hNpr1 GloSensor cGMP, ANP-stimulated luminescence; calls by dose curve; also: nearly all actives have a fitted effect of over 60% in size
Target sequence (P16066 whole entry, looked up): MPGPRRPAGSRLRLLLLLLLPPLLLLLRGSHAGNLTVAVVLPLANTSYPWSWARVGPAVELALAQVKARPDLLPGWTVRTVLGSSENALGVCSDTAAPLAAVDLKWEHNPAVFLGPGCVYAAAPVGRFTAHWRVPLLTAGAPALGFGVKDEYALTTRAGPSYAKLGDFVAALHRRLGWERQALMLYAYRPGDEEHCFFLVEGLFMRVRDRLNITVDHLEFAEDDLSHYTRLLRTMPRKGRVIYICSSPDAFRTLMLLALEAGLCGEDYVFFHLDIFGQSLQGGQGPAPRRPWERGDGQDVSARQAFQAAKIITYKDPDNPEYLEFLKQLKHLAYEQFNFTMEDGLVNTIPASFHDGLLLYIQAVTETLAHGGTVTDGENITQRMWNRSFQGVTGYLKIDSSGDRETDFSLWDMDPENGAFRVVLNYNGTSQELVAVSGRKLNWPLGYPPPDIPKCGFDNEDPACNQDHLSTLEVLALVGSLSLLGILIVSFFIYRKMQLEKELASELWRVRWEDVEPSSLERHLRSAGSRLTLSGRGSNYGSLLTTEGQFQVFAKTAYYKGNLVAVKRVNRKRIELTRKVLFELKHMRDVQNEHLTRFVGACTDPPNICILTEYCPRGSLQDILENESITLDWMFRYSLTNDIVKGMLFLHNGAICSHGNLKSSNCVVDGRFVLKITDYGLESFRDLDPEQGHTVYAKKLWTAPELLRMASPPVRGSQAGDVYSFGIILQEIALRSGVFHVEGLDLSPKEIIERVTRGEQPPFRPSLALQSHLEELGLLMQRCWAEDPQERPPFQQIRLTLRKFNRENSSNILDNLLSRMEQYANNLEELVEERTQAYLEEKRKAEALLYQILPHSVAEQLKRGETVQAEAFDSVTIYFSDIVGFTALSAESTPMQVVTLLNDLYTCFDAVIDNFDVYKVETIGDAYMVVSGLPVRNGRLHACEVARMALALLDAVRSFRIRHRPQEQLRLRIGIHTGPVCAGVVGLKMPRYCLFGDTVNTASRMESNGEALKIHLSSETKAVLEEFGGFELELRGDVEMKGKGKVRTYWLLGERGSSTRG
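HEK293 cells stably expressing human Npr1 and cGMP GloSensor pGS-40F, loaded 2 h with 2% GloSensor reagent, given compound 30 min at room temperature. Luminescence read before and 20 min after 0.1 nM hNppA.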
HEK cytotox: HEK 293 cell cytotoxicity; 94,000 compounds, 6.6% hits; Potency, µM (titrated, usually from 115 µM), without a hit: at the top dose activity change, negative = cytotoxicity, most hits filed as inhibitors; AID 1345083; HEK 293 viability, ATP luminescence (CellTiter-Glo), 48-72 h; also: nearly all actives have a fitted effect of over 60% in size
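250 HEK 293 cells/well; compound by pintool; incubated 48 or 72 hr at 37 degree Celsius; CellTiter-Glo added, 10 min RT, luminescence imaged.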
NIH3T3 tox: cytotoxic compounds in NIH 3T3 cells; NIH 3T3 viability, CellTiter-Glo ATP luminescence, 48-72 h; Potency, µM (titrated, usually from 96.7 µM), without a hit: at the highest dose activity change, negative = cytotoxicity, most hits filed as inhibitors; 94,000 compounds, 4.3% hits; AID 1345082; also: nearly all actives have a fitted effect of over 55% in size
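Cytotoxicity is measured as loss of cellular ATP: NIH 3T3 cells (400/well) are exposed to compound for 48 or 72 hr at 37 °C, then CellTiter-Glo luminescence is imaged after 10 min at room temperature.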
GPT2 inh: GPT2 alanine aminotransferase inhibition; Q8TD30; Recombinant GPT2, coupled pyruvate oxidase/HRP Amplex Red fluorescence; Potency, µM (series often up to 57.7 µM), for inactives: top-dose activity change, negative = inhibition, actives largely listed as inhibitors; 100,000 compounds, 0.25% hits; AID 1671188; also: nearly all actives have a fitted effect of over 60% in size
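Fluorescence of coupled pyruvate oxidase/HRP/Amplex Red system (50uM Amplex, 30 min, dark) reports pyruvate formed by GPT2. Enzyme reaction: 10ng/uL GPT2, 2mM L-alanine, 250uM a-KG, 30 min room temperature, pH 7.5; 50uM AOA control.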
Luciferase inh: inhibitors of firefly (Photinus pyralis) luciferase. P08659. purified P. pyralis luciferase, luminescence, biochemical. Potency, µM (series often up to 115 µM), actives largely listed as inhibitors. 76,000 compounds, 2.5% hits. AID 1347043; also: nearly all actives have a fitted effect of over 65% in size
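Purified 10nM P. pyralis luciferase with 10uM D-luciferin and 10uM ATP in 50mM Tris acetate pH 7.5, 10mM Mg acetate, 0.01% Tween-20, 0.05% BSA. qHTS titration; luminescence read by CCD imager.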
* hit, by the source's call; i = inactive; ? = inconclusive; . = no result shown; [ ] = another dose, or the depositor's remark. Unless noted, calls follow the shape of the dose curve; as a rule, active = well fitted curve in the direction sought with a large enough effect; inconclusive = small, poorly fitted or top-dose-only effect, or another doubt; inactive = no such curve, though single readings can be large; an effect the other way counts as inactive or inconclusive. % is scaled to controls: 0 for no effect and ±100 for the full control effect; potency is read from the fitted curve at half-maximal effect.

SMILES | hNpr1 antagonist | HEK cytotox | NIH3T3 tox | GPT2 inh | Luciferase inh
COCCCNC(=O)c1nc2sccn2c1-c1cccc(C(F)(F)F)c1 | . | 2% | -11% | 1% | .
Cc1nn2c(c1-c1ccccc1C(C)C)N(C(=O)Cc1ccc(O)cc1)CCC2 | -2%[70.6 µM] | ? | ? | 4%[88.5 µM] | i
CCCNc1cc(N2CCC(CCC(=O)NCc3ccccc3)CC2)ncn1 | -4% | -29% | -16% | -16% | ?
CC(Oc1ccccc1)C(=O)N1CC(Oc2ccc(-c3nc(-c4ccccc4)no3)cc2)C1 (centres undefined) | . | ? | ? | i | .
Cn1ncc2c(-c3ccc(Cl)cc3Cl)cc(C(=O)N3CCN(c4ncccn4)CC3)nc21 | . | 32µM* | 45µM* | -2% | .
CC(=O)NC1CCCc2c1[nH]c1ccc(F)cc21 (centres undefined) | -1% | ? | -12% | i | i
CCN1c2cc(C(=O)Nc3ccc4c(c3)CCC4)ccc2C(=O)N2CCCCC21 (centres undefined) | 1% | 22µM* | 13µM* | i | ?
O=C1NCCOCCCN(C(=O)Nc2ccc3c(c2)OCCO3)[C@H]2CCCC[C@@H]12 | -18% | 3% | 2% | i | 32µM*
CN1C[C@@H](F)[C@@H](OCc2nc3ccc(C(F)(F)F)cc3[nH]2)C1 | -5%[70.6 µM] | -24%[172 µM] | ? | -12%[88.5 µM] | 50µM*
O=C(c1ccc2ncccc2c1)N1CCOC(c2ccc(Cl)c(Cl)c2)C1 (centres undefined) | ? | ? | ? | i | i
O=[S+]([O-])(c1cccs1)N1CCN(c2ccc3nnc(-c4ccccc4)n3n2)CC1 | . | 2% | -12% | . | .
CN1CCN(c2cc(=O)c3ccnc(Nc4ccc(F)c(Cl)c4)c3o2)CC1 | 2%[70.6 µM] | ? | 100µM* | i | i
Cc1nn(-c2ccccc2)c2c1C(C(C)C)N(C1CCCN(C(=O)C3CCCC3)C1)C2=O (centres undefined) | . | -10% | -19% | . | .
Cc1ccc(C2Cn3nnc(C(=O)N4CCC(C(=O)NC5CCC(C)CC5)CC4)c3CO2)cc1 (centres undefined) | -4% | -15% | -22% | i | 28µM*
COc1ccccc1Nc1ccnc(N2CCC(C(=O)N3CCN(Cc4ccccc4)CC3)CC2)n1 | . | ? | ? | i | .
CS(=O)(=O)N(C1CC1)C1CCOC2(CCN(C(=O)C3(c4ccccc4)CC3)CC2)C1 (centres undefined) | 3% | 0% | -8% | ? | i
O=C(CCc1ccccc1)N1CCC(n2cc(-c3nc(-c4ccccc4)no3)nn2)C1 (centres undefined) | 0% | ? | -28% | i | i
CNC(=O)CCn1ncc2cc(OC3CCc4cccc(-c5ccccc5F)c43)ccc21 (centres undefined) | ? | ? | 50µM* | 3%[88.5 µM] | i
CCc1ccc(C2CC(C(=O)NC(C)c3ccccc3)CN(C(=O)c3ccoc3)C2)cc1 (centres undefined) | -16% | ? | 32µM* | -4% | i
NC(N)=NCCC[C@H](NC(=O)c1sccc1NS(=O)(=O)c1cccc2nsnc12)C(=O)O | . | . | . | 4% | .
Cn1cccc1C(=O)N1CCN(c2cc(-c3ccc(Cl)cc3)[nH]n2)CC1 | -20% | ? | ? | i | i
N#Cc1cccc(CN2CCOC[C@H]2c2ncc(-c3ccc(C(F)(F)F)cc3)[nH]2)c1 | ? | 89µM* | ? | -9%[88.5 µM] | i
Cc1ccc2nc(CO[C@H]3CN(Cc4ccc5c(c4)OCO5)C[C@H]3F)[nH]c2c1 | ? | ? | -30%[138 µM] | -2%[88.5 µM] | i
Cc1c(-c2ccccc2F)[nH]c2ccc(CNC(=O)C3CCNC3)cc12 (centres undefined) | -18% | ? | ? | i | 20µM*
c1ccc(Oc2cc3c(cn2)NCCN(Cc2ccc4[nH]ccc4c2)C3)cc1 | ? | 89µM* | ? | -2%[88.5 µM] | i
SMILES | hNpr1 antagonist | HEK cytotox | NIH3T3 tox | GPT2 inh | Luciferase inh
COCc1ccc2c(c1)c(OC(C)(C)C(=O)N1CC(O)C1)nn2Cc1cccnc1 | 2%[70.6 µM] | 2%[172 µM] | 79µM* | i | i
CN(Cc1ccccc1)Cc1cc(CC2(NCc3ccccc3F)COC2)no1 | -10%[70.6 µM] | ? | ? | -1%[88.5 µM] | i
COCCOC1CN(C2CCN(Cc3cccc(F)c3)CC2)C12CCCCC2 (centres undefined) | -3% | ? | -26% | i | i
CC1CCC(NC(=O)c2cc3n(n2)CC(c2ccc(Cl)cc2)OC3)CC1 (centres undefined) | -27% | ? | ? | -9% | i
O=C(Nc1ccccc1)c1cnc2n1CCN(Cc1cccc(O)c1)CC2 | -1%[70.6 µM] | ? | ? | -12%[88.5 µM] | ?
O=c1cc(N2CCOCC2)oc2c(-c3cccc(F)c3)nccc12 | 4%[70.6 µM] | ? | ? | 4%[88.5 µM] | i
O=C1[C@@H]2C[C@@H](CN2Cc2cnc3ccccc3c2)Oc2ccccc2N1CC1CC1 | -23%[70.6 µM] | 50µM* | ? | i | i
Cc1cccc(-c2noc(-c3nc(C)no3)n2)c1 | -3% | -19% | -12% | ? | 25µM*
CCC(C)(OC(C)=O)C(=O)O[C@H]1[C@H](OC(C)=O)[C@]2(CO)[C@H](O)[C@H](O)[C@]3(C)C(=CCC4[C@@]5(C)CC[C@H](O[C@@H]6O[C@H](C(=O)O)[C@@H](O)[C@H](O[C@@H]7OC[C@H](O)[C@H](O[C@@H]8OC[C@H](O)[C@H](O)[C@H]8O)[C@H]7O)[C@H]6O[C@@H]6O[C@H](CO)[C@@H](O)[C@H](O)[C@H]6O)C(C)(C)C5CC[C@]43C)[C@@H]2CC1(C)C (some centres undefined) | . | . | . | i[11.5 µM] | .
COCC(C)Nc1nccc(C2(c3ccccc3Cl)CCNCC2)n1 (centres undefined) | -1% | -21% | -2% | -7% | i
CN(Cc1cccc(CCN)c1)Cc1cnn(-c2ccc(F)cc2)c1 | 1% | ? | 45µM* | i | i
CC1Oc2ccc(NC(=O)c3ccc(F)cc3F)cc2CN(Cc2ccccc2Cl)C1=O (centres undefined) | -21% | 50µM* | ? | -7% | i
O=C(NCC1CCN(c2cc(-c3ccc(F)cc3)[nH]n2)CC1)c1cc(C2CC2)[nH]n1 | -27% | ? | ? | ? | ?
CC(C)(C)c1ccc(-c2noc(CNC(=O)CN3C(=O)CNC3=O)n2)cc1 | -3% | -1% | -6% | -3%[11.5 µM] | 18µM*
Fc1ccc2nc(CO[C@H]3CN(Cc4ccc5ccccc5n4)C[C@H]3F)[nH]c2c1 | ? | 89µM* | ? | 5%[88.5 µM] | ?
COc1ccc(F)cc1-c1ccc(CN2CCC(N[S+](=O)([O-])c3cccs3)C2)cc1 (centres undefined) | . | 40µM* | ? | . | .
O=C(Nc1ccon1)c1cnc2n[nH]c(-c3ccccc3)c2n1 | -5%[70.6 µM] | ? | 32µM* | i | i
COc1ccc(-c2cc(-c3cnn(C)c3)cn3cncc23)cc1 | -18%[70.6 µM] | ? | 35µM* | ? | i

Assay outcomes from PubChem.
